From PubChem BioAssay (Tox21) come the findings set out here.

Molecules are shown by their SMILES. Where “and” joins values, the source holds several entries; their conditions need not be identical. Equal entries are not always repeated. Inconclusive results are not listed. Some compounds were tested as several samples or in several runs, with calls that do not always agree. Calls of active or inactive are those of the source. Calls follow the shape of the dose curve; as a rule, active = well fitted curve in the direction sought with a large enough effect in the repeat runs; inconclusive = weak or mixed curves; inactive = no such curve, though single readings can be large; an effect the other way counts as inactive or inconclusive.

The nature of test [1]: A CellTox Green Cytotoxicity Assay to monitor cytotoxicity in HEK293 cells - 32 hour (AID 1224881). Also: nearly all actives have a fitted effect of over 40% in size. Also: potency is read from the fitted curve at half-maximal effect. The procedure, abridged: (§1)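 Fluorescence from a DNA-binding dye excluded by viable cells was measured repeatedly in the same HEK293 wells (600 cells/well) during continuous compound exposure at 37 C. Each assay gives one read point: 0, 8, 16, 24, 32 or 40 h.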
Test [2] can be described thus: A CellTox Green Cytotoxicity Assay to monitor cytotoxicity in HepG2 cells - 0 hour (AID 1224882). Also: nearly all actives have a fitted effect of over 35% in size. The method, boiled down:
(§2)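 Real-time cytotoxicity: fluorescence of a cell-impermeant cyanine dye binding DNA of dead HepG2 cells, measured repeatedly (0–40 h) during compound exposure at 37 C. Cells seeded 600/well with reagent, dosed after 5 h.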

Test [3] is described as follows: A CellTox Green Cytotoxicity Assay to monitor cytotoxicity in HepG2 cells - 32 hour (AID 1224883). Also: nearly all actives have a fitted effect of over 50% in size. Also: potency is read from the fitted curve at half-maximal effect. The procedure, abridged:
as §2

Test [4] in a line: A CellTox Green Cytotoxicity Assay to monitor cytotoxicity in HEK293 cells - 8 hour (AID 1224884). Also: nearly all actives have a fitted effect of over 35% in size. Also: potency is read from the fitted curve at half-maximal effect. The method, boiled down: as §1
Test [5] in a line: qHTS RealTime-Glo MT Cell Viability Assay in HEK293 cells - 24 hour (AID 1224886). Also: nearly all actives have a fitted effect of over 50% in size. Also: potency is read from the fitted curve at half-maximal effect. The procedure, abridged: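 Reads taken at 0, 8, 16, 24, 32 and 40 h from the same wells. HEK293 cells (600/well) carried RealTime-Glo reagents from seeding, with compound added after a 5 h settle at 37 C.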
Test [6] is described as follows: qHTS RealTime-Glo MT Cell Viability Assay in HEK293 cells - 8 hour (AID 1224887). Also: nearly all actives have a fitted effect of over 50% in size. Also: potency is read from the fitted curve at half-maximal effect. The method, boiled down:
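Luminescence, which tracks viable cell number through reduction of the prosubstrate to a NanoLuc substrate, was read over continuous 37 C culture. Cells (600/well) were premixed with reagent and rested 5 h before 23 nL of compound in DMSO was pinned.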
On the technique in general: In qHTS, concentration-response curves come from the screen itself.

Test [7] can be described thus: qHTS RealTime-Glo MT Cell Viability Assay in HepG2 cells - 0 hour (AID 1224889). Also: nearly all actives have a fitted effect of over 50% in size. The method, boiled down:
(§3)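 HepG2 suspension premixed with RealTime-Glo reagents is plated at 600 cells per well and left 5 h at 37 C/5% CO2. Compounds in DMSO then go in, and bioluminescence reflecting viable cell number is recorded over 40 h.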

Test [8] is described as follows: A CellTox Green Cytotoxicity Assay to monitor cytotoxicity in HEK293 cells - 16 hour (AID 1224888). Also: nearly all actives have a fitted effect of over 35% in size. Also: potency is read from the fitted curve at half-maximal effect. The procedure, abridged: as §1
A short description of test [9]: A CellTox Green Cytotoxicity Assay to monitor cytotoxicity in HepG2 cells - 8 hour (AID 1224890). Also: nearly all actives have a fitted effect of over 45% in size. Also: potency is read from the fitted curve at half-maximal effect. The method, boiled down: as §2
Test [10] can be described thus: qHTS RealTime-Glo MT Cell Viability Assay in HepG2 cells - 16 hour (AID 1224885). Also: nearly all actives have a fitted effect of over 50% in size. Also: potency is read from the fitted curve at half-maximal effect. The method, boiled down: as §3

In the case of `CCC(C)(C)c1ccc(O)c(C(C)(C)CC)c1`, the Potency is 48.5 µM (active) and 13.8 µM (active) in test [1]; 30.6 µM (active) in [3]; 48.5 µM (active) and inactive in test [4]; 43.2 µM (active) in [5]; 24.3 µM (active) in test [6]. Moreover, in test [2], the Potency entry is “inactive”. Besides, the compound was called inactive in test [7].
On to `Cc1ccc(N)c(C)c1`, for which the Potency result in [1], in test [2], in test [3], in test [4], in [5] and in test [8] was “inactive” each time. Further, the Potency result in test [9] is “inactive”. The outcome in [7] was inactive.
With `CCCCCCCCn1sccc1=O`, the Potency was 55.1 µM (active) and 25.7 µM (active) in [1]; 43.7 µM (active) and 22.9 µM (active) in test [3]; 36.3 µM (active) in test [4]; 12.3 µM (active) and 12.9 µM (active) in test [5]; 51.3 µM (active) in test [8]; 25.7 µM (active) in test [9]. In addition, in [2], the Potency result was “inactive”. In addition, in test [7], the outcome was inactive.
As to `CCCC[P+](CC)(CCCC)CCCC` (tested in a mixture with another compound), the Potency entry in test [2], in test [3], in [4], in test [6] and in test [9] was “inactive” throughout. Also, the compound was called inactive in test [7].
Turning to `COc1cc(C[C@@H](C)N)c(OC)cc1Br`, the Potency result in [1], in [2], in test [4], in [5], in [6] and in [8] was “inactive” throughout. For the same compound, in test [9], the Potency result is “inactive”.
Turning to `C=CCN1C[C@H](C)N([C@H](c2ccc(C(=O)N(CC)CC)cc2)c2cccc(OC)c2)C[C@H]1C`, the Potency entry in test [2], in test [4], in [10], in test [6], in [8] and in test [9] was “inactive” each time. In addition, the compound was classed as inactive in [7].
Turning to `O=[N+]([O-])c1cc(Cl)c(Cl)cc1Cl`, the Potency result in [2], in test [3], in test [4], in test [10], in test [5] and in [6] was “inactive” in each case. In addition, the Potency entry in test [8] and in test [9] was “inactive” in each case. The outcome in test [7] was inactive.
Take `OCC1CO1` (stereo unspecified): the Potency result in test [1], in test [10], in test [5], in test [6] and in test [8] was “inactive” in each case. In test [4], the Potency was 44.4 µM (active) and inactive. Moreover, the result in [7] was inactive.
With `CN1CC[C@]23c4c5ccc(O)c4O[C@H]2[C@@H](O)C=C[C@H]3[C@H]1C5`, the Potency result in test [1], in [3], in [4], in test [10], in test [5] and in test [6] was “inactive” each time. The Potency entry in test [8] and in [9] was “inactive” each time. Moreover, in test [7], the outcome was inactive.
Consider `Clc1ccc2ccccc2c1`, for which, in [1], the Potency is 50.5 µM (active). Also, the Potency entry in test [2], in [3] and in [10] was “inactive” each time. For the same compound, the call in test [7] was inactive.
Take `O=[N+]([O-])/C=C/c1ccccc1`: the Potency result in test [2], in test [4] and in [8] was “inactive” each time. Also, the Potency in [3] is 17.7 µM (active); in test [10] it was 49.8 µM (active) and 21.9 µM (active); in test [5] it was 6.27 µM (active) and 13.8 µM (active). Moreover, the outcome in [7] was inactive.
For `O=CC=O`, the Potency entry in [1], in test [2], in test [3], in test [10], in test [5] and in [6] was “inactive” throughout. Moreover, the Potency entry in test [8] and in test [9] was “inactive” throughout. Besides, the result in test [7] was inactive.
For the compound `C#C[C@]1(O)CC[C@H]2[C@@H]3CCC4=CC(=O)CCC4=C3C=C[C@@]21CC`, the Potency entry in test [1], in test [2], in test [4], in test [6] and in test [8] was “inactive” in each case. Besides, the compound was classed as inactive in test [7].
With `C=CCOC(=O)C(C)(C)OC(=O)c1cc(-n2c(=O)cc(C(F)(F)F)n(C)c2=O)ccc1Cl`, the Potency result in test [1], in test [2], in test [3], in test [4], in [8] and in test [9] was “inactive” throughout. Besides, the Potency in test [5] was 19.1 µM (active). For the same compound, the compound was called inactive in [7].
`CC(=O)OC(c1ccccc1)C(Cl)(Cl)Cl` (stereo unspecified): the Potency was 19.5 µM (active) in test [1], 24.5 µM (active) in [3], 19.5 µM (active) in [4] and 24.5 µM (active) in [9]. The Potency entry in test [5] and in [6] was “inactive” throughout. Further, in [7], the compound was classed as inactive.
As for `C=CCc1ccc(OC(=O)Cc2ccccc2)c(OC)c1`, the Potency result in [1], in test [2], in [4], in [10], in [6] and in [8] was “inactive” each time. Besides, the Potency result in [9] is “inactive”. In addition, the outcome in [7] was inactive.
Turning to `CCC1(CC)C(=O)NC(=O)NC1=O`, the Potency result in test [1], in test [2], in test [4], in test [10], in test [5] and in test [6] was “inactive” in each case. For the same compound, in test [8], the Potency result is “inactive”. Moreover, in test [7], the outcome was inactive.
Take `CN(C)C(=O)Nc1cccc(OC(=O)NC(C)(C)C)c1`: the Potency entry in test [1], in [2], in test [3], in [10], in test [5] and in [6] was “inactive” in each case. Moreover, the Potency result in test [8] and in [9] was “inactive” in each case. In addition, in test [7], the outcome was inactive.
As for `O=C(Cc1ccccc1)OCCc1ccccc1`, the Potency entry in [1], in [2], in test [3], in test [4], in test [5] and in test [8] was “inactive” in each case. Also, in test [9], the Potency result is “inactive”. Also, in test [7], the result was inactive.
Turning to `CCOC(C(=O)OCCN(C)C)(c1ccccc1)c1ccccc1`, the Potency entry in [1], in [2], in test [3], in test [4], in test [5] and in [8] was “inactive” throughout. Further, in test [9], the Potency result was “inactive”. The compound was called inactive in test [7].
